Gli-Sufu antag – antagonists of Gli-Sufu signaling. Sufu-KO-LIGHT fibroblasts, Gli luciferase reporter luminescence. inhibition, % at 5 µM. hit rate 0.74% among 340,000;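 active = inhibition above about 55%, limit read from the data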
FXN GAA850 act – activators of GAA850 frataxin (FXN) promoter | HEK293 lucGAA850 FXN promoter luciferase reporter, 24 h; percent of 10 µM SAHA response | activation, % at 6 µM | hit rate 0.56% among 360,000 | AID 540364;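 active = activation above the average of all compounds screened plus 3 SD, cutoff fixed separately per campaign, cut at about 7.5% in these data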
GalR3 antag – antagonists of human GalR3. O60755. HEK293 GalR3-CNG cAMP membrane potential fluorescence; galR3 body fused to GalR1 C-terminus. inhibition, % at 3 µM. hit rate 0.44% among 360,000. AID 651719;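 active = inhibition above the screen-wide average plus 3 SD, cut at about 13% in these data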;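 note: forskolin and galanin both at EC90 stimulate the cells; cAMP rise reported by CNG channel membrane potential dye signal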
Target sequence (O60755 1-299 limits assumed): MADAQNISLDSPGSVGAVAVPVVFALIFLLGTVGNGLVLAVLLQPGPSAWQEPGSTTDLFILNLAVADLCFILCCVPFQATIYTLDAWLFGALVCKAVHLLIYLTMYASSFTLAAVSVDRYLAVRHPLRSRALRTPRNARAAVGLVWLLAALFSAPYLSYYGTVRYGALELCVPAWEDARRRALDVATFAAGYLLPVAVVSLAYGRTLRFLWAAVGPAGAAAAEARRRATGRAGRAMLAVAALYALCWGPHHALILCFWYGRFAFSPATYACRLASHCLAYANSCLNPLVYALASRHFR
SMARCA2 act – activators of SMARCA2 function. MG213 cells, MMTV-luciferase reporter, dexamethasone, overnight. activation, % at 9.1 µM. hit rate 1% among 370,000. AID 652017; in the data active = activation above about 7.8%
NR2F2 inh – NR2F2 (human) inhibition, primary screen. P24468. HEK293T NGFI-A luciferase reporter, luminescence. inhibition, % at 8.6 µM. hit rate 0.7% among 370,000. AID 686940;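 active = inhibition above a per-plate cutoff, mean inhibition of test wells between control levels plus 3 SD, cut at about 38% in these data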;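 note: cells cotransfected with COUP-TFII expression vector driving the NGFI-A reporter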
Target sequence (P24468 whole entry, looked up): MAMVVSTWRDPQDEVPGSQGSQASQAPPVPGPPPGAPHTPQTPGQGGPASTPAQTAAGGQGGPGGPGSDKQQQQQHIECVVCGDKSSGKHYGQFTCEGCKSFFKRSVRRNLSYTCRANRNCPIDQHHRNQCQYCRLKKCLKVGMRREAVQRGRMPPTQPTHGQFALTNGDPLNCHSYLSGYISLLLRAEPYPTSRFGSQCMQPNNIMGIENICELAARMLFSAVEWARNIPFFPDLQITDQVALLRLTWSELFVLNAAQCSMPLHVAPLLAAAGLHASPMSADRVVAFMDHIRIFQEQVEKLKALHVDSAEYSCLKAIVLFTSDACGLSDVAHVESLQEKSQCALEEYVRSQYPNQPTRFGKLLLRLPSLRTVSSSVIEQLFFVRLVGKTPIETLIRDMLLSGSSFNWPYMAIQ
H9c2 protect – modulators protecting cardiomyocytes from myocardial damage; H9c2 cardiomyocytes, H2O2 injury protection, ATPLite, 2 h; protection from H2O2 cell death, % at 20 µM; hit rate 0.63% among 360,000;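 active = compounds giving at least 50% protection of heart cells from peroxide-induced death in the single-dose screen, raw or plate-pattern-corrected value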
Gli antag conf – confirmation of Gli-SUFU pathway antagonists; Sufu-KO-LIGHT cells, Gli luciferase reporter, luminescence; shares compounds with Gli-Sufu antag; hit rate 40% among 2,500; inhibition, % at 5 µM; AID 602428;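 active = mean inhibition at 5 µM reaching about 45%, limit read from the data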
Gli cytotox – cytotoxic in Gli-SUFU antagonist counter-screen; cytotoxicity, % at 5 µM; Sufu-KO-LIGHT cells cytotoxicity, ATP luminescence; shares compounds with Gli-Sufu antag; hit rate 32% among 2,500; AID 651994;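 active = mean cytotoxicity at 5 µM above about 25%, limit read from the data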;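 note: cells exposed to compound overnight for roughly 16 to 18 hours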
Wnt3a cs – Wnt3a reporter inhibition counter-screen; inhibition, % at 6.25 µM; shares compounds with Gli-Sufu antag; hit rate 20% among 2,500; AID 651995; Wnt-LIGHT cells, Wnt3a-driven luciferase reporter, luminescence;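 active = mean inhibition above about 25%, limit read from the data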
GalR3 antag conf – GalR3 (human) antagonism, confirmation; shares compounds with GalR3 antag; HEK293 GalR3 CNG cAMP biosensor, membrane potential fluorescence; galR3 fused to GalR1 carboxy tail; challenged with forskolin and galanin at EC90; inhibition, % at 3 µM; hit rate 59% among 1,600;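 active = inhibition above the primary screen's cutoff, the mean inhibition of all screened compounds plus 3 SD, cut at about 13% in these data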
CNG parental – parental cell agonism counter-screen for GalR3 antagonists; shares compounds with GalR3 antag; HEK293-CNG parental cells, cAMP membrane potential fluorescence; normalised: DMSO wells 0%, forskolin wells 100%; activation, % at 3 µM; hit rate 10% among 1,600; in the data active = activation above about 1.3%
Gal4-VP16 ctr – inhibits VP16 reporter, flagging COUP-TFII antagonist hits. shares compounds with NR2F2 inh. HEK293 Gal4-VP16 luciferase reporter, luminescence. inhibition, % at 8.5 µM. hit rate 25% among 2,500. AID 687007; in the data active = inhibition above about 13%
NR2F2 inh conf – confirmation of human COUP-TFII (NR2F2) inhibitors. shares compounds with NR2F2 inh. HEK293 NGFI-A luciferase reporter, luminescence. inhibition, % at 8.5 µM. hit rate 45% among 2,500. AID 687008;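 active = mean inhibition over three repeats above a set limit taken from the earlier primary screen, cut at about 38% in these data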
Hits are given with their value; i = inactive; nt = not tested or not shown. An excerpt weighted towards active compounds, which were near 3.4% of everything screened.

SMILES	Gli-Sufu antag	FXN GAA850 act	GalR3 antag	SMARCA2 act	NR2F2 inh	H9c2 protect	Gli antag conf	Gli cytotox	Wnt3a cs	Gal4-VP16 ctr	NR2F2 inh conf	others
CCOC(=O)N1CCN(C(C(=O)NC2CCCC2)c2cccc(OC)c2OC)CC1 (centres undefined)	nt	nt	i	i	i	nt	nt	nt	nt	nt	nt
COc1ccc(CCNC(=O)CCC(=O)Nc2ccc3nc(N4CCN(C)CC4)cc(C)c3c2)cc1OC	i	i	i	i	i	i	i	i	i	nt	nt
Cc1ccc(S(=O)(=O)N2CCN(c3ncnc4sccc34)CC2)cc1C	i	i	i	i	43.2	i	47.2	26.2	36.1	i	i
COc1cc(NS(=O)(=O)c2ccc(C)cc2C)cc(OC)c1OC	i	i	i	i	45	i	50	i	i	i	40
S=C(NNC(=S)Nc1ccc(Cl)cc1)NNc1ccccc1	nt	i	i	i	i	i	nt	nt	nt	nt	nt
O=C(c1cnn2c(C(F)(F)F)cc(-c3ccccc3)nc12)N1CCCCC1c1cccnc1 (centres undefined)	i	i	i	i	i	i	nt	nt	nt	nt	nt
COc1cc(S(=O)(=O)N2CCOCC2)cc(C(=O)OCC(=O)NC2CCCCC2)c1OC	i	i	i	i	i	i	nt	nt	nt	nt	nt
CC1(C)CC(N2CCCCC2)=CC(=[N+]2CCCCC2)C1	83.7	i	47.2	i	66.5	i	87.2	46.5	47.6	i	50.8	GalR3 antag conf=12.6;CNG parental=i
Cc1cccc(C)c1NC(=O)C1c2ccccc2OCC(=O)N1CCCN1CCOCC1 (centres undefined)	nt	nt	i	i	i	nt	nt	nt	nt	nt	nt
CCN(C1CCCCC1)S(=O)(=O)c1ccc(S(=O)(=O)NCc2ccncc2)cc1	60	i	16	i	55	i	50	31	55	i	i	GalR3 antag conf=49;CNG parental=i
O=S(=O)(NCc1ccncc1)c1ccc(Br)s1	70	i	105	i	63	i	64	44	46	i	54	GalR3 antag conf=116;CNG parental=i
Cc1nc2sccn2c1-c1csc(NCc2ccccc2)n1	56	i	i	i	38	i	50	i	i	i	i
CN(C)c1cccc(C(=O)N2CCCC(CCC(=O)N3CCN(c4ccccn4)CC3)C2)c1 (centres undefined)	i	i	i	i	i	i	nt	nt	nt	nt	nt
CCOc1ccc(NS(=O)(=O)c2ccc(C(=O)N(C)CC(=O)Nc3ccccc3Br)cc2)cc1	i	i	i	i	i	i	nt	nt	nt	nt	nt
O=C(CSc1nnc(Cn2nnc3ccccc32)o1)N(Cc1ccc(Cl)cc1)c1ccccc1	64.1	i	97.5	i	71.7	i	63.2	29.4	i	i	67.0	GalR3 antag conf=101.7;CNG parental=i
CC1CCCCC1NC(=O)c1cccc(NC2=NC3CS(=O)(=O)CC3S2)c1 (centres undefined)	i	i	nt	i	i	i	nt	nt	nt	nt	nt
CC(=O)c1ccc(-c2cc(C(C)=O)c3n(c2=O)CCC3)cc1	nt	nt	nt	i	i	nt	nt	nt	nt	nt	nt
Cc1c(C(C)C)c(=O)n(-c2ccc(S(=O)(=O)NC3CCCCC3)cc2)n1C	68	i	41	i	62	i	60	25	i	i	39	GalR3 antag conf=51;CNG parental=i
O=S(=O)(c1ccc2c(c1)OCCO2)N1CCN(c2ncnc3sccc23)CC1	64.0	i	99.5	i	70.2	i	60.6	48.1	i	i	53.1	GalR3 antag conf=111.4;CNG parental=i
Cc1ccc(-c2cc3nc4c(c(=O)n3[nH]2)CCCC4)cc1	i	i	i	i	i	i	nt	nt	nt	nt	nt
CCN(CC)S(=O)(=O)c1ccc(C)c(NC(=S)N2CCN(C/C=C/c3ccccc3)CC2)c1	66	i	i	i	43	i	i	31	i	i	i
COc1ccc(CC2C(=O)NC(C)C(=O)N(C)C3Cc4ccc(cc4)Oc4cc(ccc4O)CC(C(=O)NC(C)C(=O)NC(C)C(=O)N2C)N(C)C3=O)cc1 (centres undefined)	91.4	i	i	i	87.8	i	95.9	89.7	103.9	19.5	81.8
Cc1ccc(C#N)c(SCc2nnc(-c3ccc(Cl)cc3)o2)n1	75.0	i	i	i	77.2	i	87.5	60.2	99.5	45.4	89.5
CC1CCCC=CC2CC(OC(=O)CN(C)C)CC2C(O)C=CC(=O)O1 (centres undefined)	60	i	i	i	51	i	86	38	88	16	i
Cc1ccccc1Cn1c(C)nc2ccccc21	68.8	i	60.2	i	47.5	i	56.1	36.5	29.9	i	46.1	GalR3 antag conf=103.5;CNG parental=i
SMILES	Gli-Sufu antag	FXN GAA850 act	GalR3 antag	SMARCA2 act	NR2F2 inh	H9c2 protect	Gli antag conf	Gli cytotox	Wnt3a cs	Gal4-VP16 ctr	NR2F2 inh conf	others
COc1ccc(/C=C2\Sc3ccc(C(=O)N4CCN(Cc5ccccc5)CC4)cc3N(C)C2=O)cc1OC	99.2	i	60.2	i	70.6	i	i	i	i	i	58.0	GalR3 antag conf=106.2;CNG parental=i
Cn1nc(C(C)(C)C)cc1C(=O)NCc1ccc(N2CCCC2=O)cc1	81	i	98	i	69	i	77	36	42	i	52	GalR3 antag conf=104;CNG parental=i
COc1ccc(-c2c[n+](CC(=O)OC3CC(C)CCC3C(C)C)c3n2CCC3)cc1 (centres undefined)	90	i	i	i	64	i	89	26	i	i	i
CCOCCCn1c(SCc2nc3ccccc3s2)nc2ccccc2c1=O	i	i	i	i	i	i	i	i	i	nt	nt
CCOC(=O)[C@]12CCCC=C1N(Cc1ccc(OC)cc1)C(=O)[C@@H]2CC(=O)N1CCCC1	nt	nt	nt	i	i	nt	nt	nt	nt	nt	nt
O=C(c1cccc(S(=O)(=O)N2CCCc3ccccc32)c1)N1CCN(c2ccccc2)CC1	i	i	i	i	i	i	i	i	i	nt	nt
CC(C)COc1cccc(C(=O)Nc2ccc(CN3CCOCC3)cc2)c1	i	i	i	i	i	i	i	i	i	nt	nt
COc1ccc(C(=O)N(C)Cc2nc3ccccc3c(=O)[nH]2)cc1S(=O)(=O)N1CCCC1	i	i	i	i	i	i	nt	nt	nt	nt	nt
CC1(C)CC(N2CCOCC2)=CC(=[N+]2CCOCC2)C1	i	i	i	i	i	i	nt	nt	nt	nt	nt
CC(C)(C)OC(=O)N[C@@H](Cc1ccccc1)c1nnc(S(=O)(=O)Cc2ccccc2)o1	nt	nt	i	i	i	nt	nt	nt	nt	nt	nt
O=C(NCCc1ccccc1)c1ccc(-c2ccc(F)c(F)c2)c2ccoc12	nt	i	i	i	i	i	nt	nt	nt	nt	nt
CCCCn1c(CN(C)Cc2ccccc2)nc2c1c(=O)n(C)c(=O)n2C	60	i	i	i	40	i	52	i	i	i	i

Screening results from PubChem.
